{"source": "PubChem BioAssay", "note": "For some assays here: Potency and affinity values are given separately. Activity calls are given as the source filed them. Entries that show only a call come without a potency. How the calls were made is not given here."}
{"molecular_target": "Plasmodium falciparum protein kinase 6 (PK6, PF3D7_1337100) (UniProt Q8IDW1)", "sequence (Q8IDW1 1-305)": "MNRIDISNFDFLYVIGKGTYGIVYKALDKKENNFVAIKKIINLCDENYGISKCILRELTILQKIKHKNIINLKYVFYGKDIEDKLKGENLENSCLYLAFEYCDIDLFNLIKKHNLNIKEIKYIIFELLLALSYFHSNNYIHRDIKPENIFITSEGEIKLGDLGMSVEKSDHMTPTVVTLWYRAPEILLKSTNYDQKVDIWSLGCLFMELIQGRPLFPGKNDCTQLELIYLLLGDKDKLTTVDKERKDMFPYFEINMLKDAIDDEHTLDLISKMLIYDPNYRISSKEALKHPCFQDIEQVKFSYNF", "experiment": "PfPK6 kinase inhibitors, biochemical, TCAMS library (AID 1159586)", "settings": "recombinant PfPK6, Kinase-Glo ATP depletion luminescence"}
{"smiles": "CC[C@H](C)CNC(=O)c1cncc(-c2ccc(CNCCOc3ccccc3)cc2)c1", "outcome": "inactive"}
{"smiles": "COc1cccc(NC(=O)Nc2ccc(C)c(-c3ccc(C(=O)Nc4ccncc4)cc3)c2)c1", "outcome": "inactive"}
{"smiles": "CCCNCc1c(O)ccc2c(CNCCC)c(O)ccc12", "outcome": "inactive"}
{"smiles": "Clc1ncnc2ncn(Cc3cccc(Br)c3)c12", "outcome": "inactive"}
{"smiles": "CCN(CC)CCN(Cc1ccc(-c2ccc(C(F)(F)F)cc2)cc1)C(=O)c1ccc(-c2ccc(NC(=O)OC)cc2C)cc1", "outcome": "inactive"}
{"smiles": "CCNc1cc(C)nc(Nc2ccc(NC(=O)c3ccccc3)cc2)n1", "outcome": "inactive"}
{"smiles": "Cc1cccc2[nH]c(-c3cccc(-c4ccc(C(=O)NCc5ccccc5S(C)(=O)=O)cc4)c3)nc12", "outcome": "inactive"}
{"smiles": "CO/C(=C\\C=C\\c1cc2cc(Cl)c(Cl)cc2[nH]1)C(=O)NCCCCN1CCN(c2ccccc2OC)CC1", "outcome": "inactive"}
{"smiles": "COc1ccc(CNC2CCN(C)CC2)cc1-c1cccc(S(=O)(=O)NCc2ccccc2)c1", "outcome": "inactive"}
{"smiles": "O=C(c1cccc(Br)c1)N1CCN(c2ccc([N+](=O)[O-])c(NC3CC3)c2)CC1", "outcome": "inactive"}
{"smiles": "CN(C)CCNc1cc(-c2ccc3ccccc3c2)nc2ccccc12", "outcome": "inactive"}
{"smiles": "CC1(C)N=C(N)N=C(N)C1c1ccc(Cl)cc1", "note": "(stereo not given)", "outcome": "inactive"}
{"smiles": "CCCCCCCc1c2c(C)c(C(=O)OCC)nc-2cc2n1CC(C)=C2C", "outcome": "inactive"}
{"smiles": "COc1ccccc1Oc1c(N(C)S(=O)(=O)c2ccc(C(C)C)cc2)nc(C(F)(F)F)nc1N(C)S(=O)(=O)c1ccc(C(C)C)cc1", "outcome": "inactive"}
{"smiles": "Cc1ccc(CN2CCCN(Cc3cccc(C(=O)Nc4ccc(C(C)(C)C)cc4)c3)CC2)s1", "outcome": "inactive"}
{"smiles": "CCN(CC)C(=NCCCCCCN=C(NC(N)=NCc1ccc(Cl)cc1Cl)N(CC)CC)NC(N)=NCc1ccc(Cl)cc1Cl", "outcome": "inactive"}
{"smiles": "CCCNCc1ccc(-c2ccc(CN(Cc3cccs3)C(=O)C3CCN(C)CC3)cc2)nc1", "outcome": "inactive"}
{"smiles": "O=C(Nc1cccc(-c2cccc(-c3nc4ccc(C(F)(F)F)cc4[nH]3)c2)c1)c1ccncc1", "outcome": "inactive"}
{"smiles": "CN(C)CCNC(=O)c1cccc(-c2cnc3ccc(NCc4ccc(Cl)c(Cl)c4)nn23)c1", "outcome": "inactive"}
{"smiles": "CC(C)(C)S[C@H]1S[C@H](SC(C)(C)C)[C@@H](OC(=O)c2ccccc2)C(OC(=O)c2ccccc2)[C@H]1OC(=O)c1ccccc1", "note": "(stereo not given in full)", "outcome": "inactive"}
{"smiles": "COC(=O)Cn1c(C2CCN(CC3CCN(C(=O)/C=C/c4ccc(Cl)c(Cl)c4)CC3)CC2)nc2ccccc21", "outcome": "inactive"}
{"smiles": "N#CCCN1CCN(Cc2cccc(-c3ccc(-c4nc5ccccc5[nH]4)s3)c2)CC1", "outcome": "inactive"}
{"smiles": "COc1ccc(-c2cccc(NC(=O)c3ccc(Cl)cc3)c2)cc1CN1CCNCC1", "outcome": "inactive"}
{"smiles": "CCCCCCOc1ccc(C(=O)N(Cc2ccccc2)c2c(-c3ccccc3)nc3cc(C)ccn23)cc1", "outcome": "inactive"}
{"smiles": "Fc1cccc(COc2ccc(-n3ccc4c(NCCCn5ccnc5)ncnc43)cc2Cl)n1", "outcome": "inactive"}
{"smiles": "COc1ccc(O)c(C(=O)c2cc(C(=O)NC3CCCCC3)c(=O)n(C3CCCCC3)c2)c1", "outcome": "inactive"}
{"smiles": "Cc1ccc(N(CCC(=N)N)Cc2ccccc2)cc1", "outcome": "inactive"}
{"smiles": "CC(C)Oc1ccccc1-c1csc(C(=O)NCC2CCN(Cc3ccc(C(C)(C)C)cc3)C2)c1", "note": "(stereo not given)", "outcome": "inactive"}
{"smiles": "O=C1COc2ccc(CNC3CCC(O)(CCc4ccnc5cc6c(cc45)OCCO6)CC3)nc2N1", "note": "(stereo not given)", "outcome": "inactive"}
{"smiles": "C#CCCC(=O)Nc1cccc(-c2cccc(-c3nc4ccc(C(F)(F)F)cc4[nH]3)c2)c1", "outcome": "inactive"}
{"smiles": "CC(=O)Oc1ccc(C(=O)Oc2ccccc2C#CC#N)cc1OC(C)=O", "outcome": "inactive"}
{"smiles": "Cc1[nH]c(C)c(-c2ccc(-c3cccc(OC(F)(F)F)c3)nc2)c(=O)c1Cl", "outcome": "inactive"}
{"smiles": "FC(F)(F)c1ccc2nc(-c3ccc(-c4ccc(CNCCN5CCNCC5)cc4)s3)[nH]c2c1", "outcome": "inactive"}
{"smiles": "CCCCCCP(=O)(COc1ccc(CCN(CC(O)COc2cccc3[nH]c(C(N)=O)cc23)CC(O)COc2cccc3[nH]c(C(N)=O)cc23)cc1)OCCCC", "note": "(stereo not given)", "outcome": "inactive"}
{"smiles": "C[C@@H]1CN(c2cnn(C/C=C/c3ccc(NC(=O)c4ccc(Cl)cc4)cc3)c(=O)c2Cl)C[C@H](C)N1", "outcome": "inactive"}
{"smiles": "Cc1noc(C)c1-c1cccc(CNCc2cccc(-c3cccc(-c4nc5c(C)cccc5[nH]4)c3)c2)c1", "outcome": "inactive"}
{"smiles": "CNCc1ccc(-c2ccc3ccnc(N)c3c2)cc1", "outcome": "inactive"}
{"smiles": "COc1ccc(Cc2cccc(C(C(=O)NCc3cc(Cl)cc(Cl)c3)N3CCN(C)CC3)c2)cc1", "note": "(stereo not given)", "outcome": "inactive"}
{"smiles": "N#Cc1ccc2c(c1)CCN(CCC1CCC(NC(=O)/C=C/c3nc4ccccc4s3)CC1)CC2", "note": "(stereo not given)", "outcome": "inactive"}
{"smiles": "O=C(NC1CCCCC1)N(Cc1ccc(-c2cccc(CNC3CCCC3)c2)cc1)C1CCN(Cc2ccccc2)CC1", "outcome": "inactive"}
{"molecular_target": "Protein kinase 7 (PK7), Plasmodium falciparum 3D7 (PF3D7_0213400) (UniProt Q7YTF7)", "sequence (Q7YTF7 1-343)": "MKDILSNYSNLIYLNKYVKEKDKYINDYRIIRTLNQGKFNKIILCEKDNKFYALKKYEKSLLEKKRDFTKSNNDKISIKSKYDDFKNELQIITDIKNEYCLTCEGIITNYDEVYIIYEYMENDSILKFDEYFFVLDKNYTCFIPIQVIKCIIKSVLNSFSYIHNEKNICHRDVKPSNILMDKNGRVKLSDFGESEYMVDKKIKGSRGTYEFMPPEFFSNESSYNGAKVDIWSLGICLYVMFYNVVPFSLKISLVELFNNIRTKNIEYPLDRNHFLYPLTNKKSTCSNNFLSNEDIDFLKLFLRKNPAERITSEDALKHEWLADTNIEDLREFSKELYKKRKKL", "experiment": "inhibition of Plasmodium PK7 catalytic activity – biochemical, TCAMS antimalarial set, Kinase-Glo luminescence (AID 1159587)", "settings": "recombinant PfPK7, Kinase-Glo ATP depletion luminescence"}
{"smiles": "CC[C@H](C)CNC(=O)c1cncc(-c2ccc(CNCCOc3ccccc3)cc2)c1", "outcome": "inactive"}
{"smiles": "COc1cccc(NC(=O)Nc2ccc(C)c(-c3ccc(C(=O)Nc4ccncc4)cc3)c2)c1", "outcome": "inactive"}
{"smiles": "CCCNCc1c(O)ccc2c(CNCCC)c(O)ccc12", "outcome": "inactive"}
{"smiles": "Clc1ncnc2ncn(Cc3cccc(Br)c3)c12", "outcome": "inactive"}
{"smiles": "CCN(CC)CCN(Cc1ccc(-c2ccc(C(F)(F)F)cc2)cc1)C(=O)c1ccc(-c2ccc(NC(=O)OC)cc2C)cc1", "outcome": "inactive"}
{"smiles": "CCNc1cc(C)nc(Nc2ccc(NC(=O)c3ccccc3)cc2)n1", "outcome": "inactive"}
{"smiles": "Cc1cccc2[nH]c(-c3cccc(-c4ccc(C(=O)NCc5ccccc5S(C)(=O)=O)cc4)c3)nc12", "outcome": "inactive"}
{"smiles": "CO/C(=C\\C=C\\c1cc2cc(Cl)c(Cl)cc2[nH]1)C(=O)NCCCCN1CCN(c2ccccc2OC)CC1", "outcome": "inactive"}
{"smiles": "COc1ccc(CNC2CCN(C)CC2)cc1-c1cccc(S(=O)(=O)NCc2ccccc2)c1", "outcome": "inactive"}
{"smiles": "O=C(c1cccc(Br)c1)N1CCN(c2ccc([N+](=O)[O-])c(NC3CC3)c2)CC1", "outcome": "inactive"}
{"smiles": "CN(C)CCNc1cc(-c2ccc3ccccc3c2)nc2ccccc12", "outcome": "inactive"}
{"smiles": "CC1(C)N=C(N)N=C(N)C1c1ccc(Cl)cc1", "note": "(stereo not given)", "outcome": "inactive"}
{"smiles": "CCCCCCCc1c2c(C)c(C(=O)OCC)nc-2cc2n1CC(C)=C2C", "outcome": "inactive"}
{"smiles": "COc1ccccc1Oc1c(N(C)S(=O)(=O)c2ccc(C(C)C)cc2)nc(C(F)(F)F)nc1N(C)S(=O)(=O)c1ccc(C(C)C)cc1", "outcome": "inactive"}
{"smiles": "Cc1ccc(CN2CCCN(Cc3cccc(C(=O)Nc4ccc(C(C)(C)C)cc4)c3)CC2)s1", "outcome": "inactive"}
{"smiles": "CCN(CC)C(=NCCCCCCN=C(NC(N)=NCc1ccc(Cl)cc1Cl)N(CC)CC)NC(N)=NCc1ccc(Cl)cc1Cl", "outcome": "inactive"}
{"smiles": "CCCNCc1ccc(-c2ccc(CN(Cc3cccs3)C(=O)C3CCN(C)CC3)cc2)nc1", "outcome": "inactive"}
{"smiles": "O=C(Nc1cccc(-c2cccc(-c3nc4ccc(C(F)(F)F)cc4[nH]3)c2)c1)c1ccncc1", "outcome": "inactive"}
{"smiles": "CN(C)CCNC(=O)c1cccc(-c2cnc3ccc(NCc4ccc(Cl)c(Cl)c4)nn23)c1", "outcome": "inactive"}
{"smiles": "CC(C)(C)S[C@H]1S[C@H](SC(C)(C)C)[C@@H](OC(=O)c2ccccc2)C(OC(=O)c2ccccc2)[C@H]1OC(=O)c1ccccc1", "note": "(stereo not given in full)", "outcome": "inactive"}
{"smiles": "COC(=O)Cn1c(C2CCN(CC3CCN(C(=O)/C=C/c4ccc(Cl)c(Cl)c4)CC3)CC2)nc2ccccc21", "outcome": "inactive"}
{"smiles": "N#CCCN1CCN(Cc2cccc(-c3ccc(-c4nc5ccccc5[nH]4)s3)c2)CC1", "outcome": "inactive"}
{"smiles": "COc1ccc(-c2cccc(NC(=O)c3ccc(Cl)cc3)c2)cc1CN1CCNCC1", "outcome": "inactive"}
{"smiles": "CCCCCCOc1ccc(C(=O)N(Cc2ccccc2)c2c(-c3ccccc3)nc3cc(C)ccn23)cc1", "outcome": "inactive"}
{"smiles": "Fc1cccc(COc2ccc(-n3ccc4c(NCCCn5ccnc5)ncnc43)cc2Cl)n1", "outcome": "inactive"}
{"smiles": "COc1ccc(O)c(C(=O)c2cc(C(=O)NC3CCCCC3)c(=O)n(C3CCCCC3)c2)c1", "outcome": "inactive"}
{"smiles": "Cc1ccc(N(CCC(=N)N)Cc2ccccc2)cc1", "outcome": "inactive"}
{"smiles": "CC(C)Oc1ccccc1-c1csc(C(=O)NCC2CCN(Cc3ccc(C(C)(C)C)cc3)C2)c1", "note": "(stereo not given)", "outcome": "inactive"}
{"smiles": "O=C1COc2ccc(CNC3CCC(O)(CCc4ccnc5cc6c(cc45)OCCO6)CC3)nc2N1", "note": "(stereo not given)", "outcome": "inactive"}
{"smiles": "C#CCCC(=O)Nc1cccc(-c2cccc(-c3nc4ccc(C(F)(F)F)cc4[nH]3)c2)c1", "outcome": "inactive"}
{"smiles": "CC(=O)Oc1ccc(C(=O)Oc2ccccc2C#CC#N)cc1OC(C)=O", "outcome": "inactive"}
{"smiles": "Cc1[nH]c(C)c(-c2ccc(-c3cccc(OC(F)(F)F)c3)nc2)c(=O)c1Cl", "outcome": "inactive"}
{"smiles": "FC(F)(F)c1ccc2nc(-c3ccc(-c4ccc(CNCCN5CCNCC5)cc4)s3)[nH]c2c1", "outcome": "inactive"}
{"smiles": "CCCCCCP(=O)(COc1ccc(CCN(CC(O)COc2cccc3[nH]c(C(N)=O)cc23)CC(O)COc2cccc3[nH]c(C(N)=O)cc23)cc1)OCCCC", "note": "(stereo not given)", "outcome": "inactive"}
{"smiles": "C[C@@H]1CN(c2cnn(C/C=C/c3ccc(NC(=O)c4ccc(Cl)cc4)cc3)c(=O)c2Cl)C[C@H](C)N1", "outcome": "inactive"}
{"smiles": "Cc1noc(C)c1-c1cccc(CNCc2cccc(-c3cccc(-c4nc5c(C)cccc5[nH]4)c3)c2)c1", "outcome": "inactive"}
{"smiles": "CNCc1ccc(-c2ccc3ccnc(N)c3c2)cc1", "outcome": "inactive"}
{"smiles": "COc1ccc(Cc2cccc(C(C(=O)NCc3cc(Cl)cc(Cl)c3)N3CCN(C)CC3)c2)cc1", "note": "(stereo not given)", "outcome": "inactive"}
{"smiles": "N#Cc1ccc2c(c1)CCN(CCC1CCC(NC(=O)/C=C/c3nc4ccccc4s3)CC1)CC2", "note": "(stereo not given)", "outcome": "inactive"}
{"smiles": "O=C(NC1CCCCC1)N(Cc1ccc(-c2cccc(CNC3CCCC3)c2)cc1)C1CCN(Cc2ccccc2)CC1", "outcome": "inactive"}
